From PubChem BioAssay (NCATS)
Records with an inconclusive call do not appear. Active and inactive are the calls of the source. The call rests on the fitted dose curve; in most records, active means well fitted curve in the direction sought with a large enough effect; inconclusive means small, poorly fitted or top-dose-only effect, or another doubt; inactive means no such curve, though single readings can be large; an effect the other way counts as inactive or inconclusive.

Experiments:
[1] = Cell Viability - H-4-II-E (AID 543);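 further: cells exposed to compound for 40 hours; on the % scale 0 is the no-effect control and ±100 the full control effect; nearly all actives have a fitted effect of over 35% in size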
Method in brief: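 CellTiter-Glo luminescence (intracellular ATP) measured after 40 h compound exposure at 37 °C in H-4-II-E rat hepatoma cells seeded at 1500/well. Values are AC50s fitted with the standard Hill equation.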

[2] = Cell Viability - SH-SY5Y (AID 544); details: SH-SY5Y neuroblastoma cell viability; viability change, negative = cytotoxic: at 92.2 µM (top of the series);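 further: cells exposed to compound for 40 hours; nearly all actives have a fitted effect of over 55% in size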
Method in brief: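 Cytotoxicity measured via ATP-dependent luciferase luminescence (CellTiter-Glo) following 40 h, 37 °C exposure of 1500 SH-SY5Y cells per well. Concentration-response data were fitted with the standard Hill equation to give AC50.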

[3] = Cell Viability - Renal Proximal Tubule (AID 545);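 further: cells exposed to compound for 40 hours; nearly all actives have a fitted effect of over 40% in size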
Method in brief: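 Luminescent ATP signal (CellTiter-Glo) served as the viability read-out after 40 hr compound exposure of freshly isolated rat proximal tubule cells at 37 °C. Concentration-dependent ATP loss was fitted with the Hill equation to give AC50.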

[4] = Cell Viability - Mesenchymal (AID 546);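 further: cells exposed to compound for 40 hours before reading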
Method in brief: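 In this qHTS cytotoxicity format, glomerulus-derived human mesenchymal kidney cells received compound for 40 hr, then luciferase-based ATP quantitation. Concentration-response data were fitted with the Hill equation.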

[5] = Cellular Toxicity (caspase-3) HepG2 (AID 654);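 further: cells exposed to compound for 16 hours before reading; 0% = DMSO alone and 100% = caspase signal from 100 µM tamoxifen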
Method in brief: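 Caspase 3/7 activation is measured as a luminescence increase (aminoluciferin substrate) after 16 h compound exposure of human hepatocarcinoma HepG2 cells. AC50 values are Hill fits, scaled between DMSO baseline and 100 uM tamoxifen stimulation.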

[6] = Cellular Toxicity (caspase-3) Jurkat (AID 655); details: Jurkat caspase-3 activation, luminescence; caspase-3 activation: at 92.2 µM (top of the series), DMSO = 0%, tamoxifen = 100%;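 further: cells exposed to compound for 16 h at 37 °C before reading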
Method in brief: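 5000 Jurkat cells/well; compound 16 hr, 37 °C; Caspase-Glo 3/7 added, 20 min RT; luminescence read. Norm: DMSO = 0%, tamoxifen 100 uM = 100%. AC50, Hill model.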

[7] = Cellular Toxicity (caspase-3) HUV-EC-C (AID 656)
Method in brief: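 qHTS; HUV-EC-C, 1000 cells/well; 5 hr settle, 16 hr cmpd, 37°C; Caspase-Glo 3/7, 20 min RT; luminescence. Norm: DMSO = 0%, tamoxifen 100 uM = 100%. Hill-fit AC50.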

[8] = Cellular Toxicity (caspase-3) SHSY5Y (AID 657);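 further: cells exposed to compound for 16 hours at 37 °C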
Method in brief: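 qHTS, SH-SY5Y, 1500 cells/well, 5 h pre-incubation 37 °C; compound 16 h 37 °C; Caspase-Glo 3/7 1 h RT; luminescence. Norm.: DMSO = 0, 10 uM staurosporine = 100%. Hill fit → AC50.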

[9] = Cellular Toxicity (caspase-3) BJ (AID 658);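 further: cells exposed to compound for 16 hours; 0% = DMSO basal and 100% = 10 µM staurosporine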
Method in brief: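 Plated BJ cells (1000/well) rested 5 hr, received compound for 16 hr at 37 °C, then Caspase-Glo 3/7 reagent for 1 hr at room temperature before luminescence reading.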

[10] = Cellular Toxicity (caspase-3) MRC-5 (AID 659);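 further: 0% = DMSO basal and 100% = 10 µM staurosporine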
Method in brief: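 Apoptosis readout in MRC-5 cells: luciferase light generated after caspase 3/7 cleaves a peptide-aminoluciferin substrate, measured post 16 hr compound incubation at 37 °C.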

CN(C)CCCNCCCN
inactive: Potency [1] | Potency [2] | Potency [3] | Potency [4] | Potency [5] | caspase-3 activation [6] 2.48% | outcome [7] | outcome [8] | outcome [9] | outcome [10]

Cc1ccccc1Br
inactive: Potency [1] | Potency [2] | Potency [3] | Potency [4] | Potency [5] | caspase-3 activation [6] -0.129% | outcome [7] | outcome [8] | outcome [9] | outcome [10]

CCNS(=O)(=O)c1ccc(C)cc1
inactive: Potency [1] | Potency [2] | Potency [3] | Potency [4] | Potency [5] | caspase-3 activation [6] 2.46% | outcome [7] | outcome [8] | outcome [9] | outcome [10]

O=Cc1cccc(Br)c1
inactive: Potency [1] | Potency [2] | Potency [3] | Potency [4] | Potency [5] | caspase-3 activation [6] 2.44% | outcome [7] | outcome [8] | outcome [9] | outcome [10]

COC(=O)CCCC(=O)OC
inactive: Potency [1] | Potency [2] | Potency [3] | Potency [4] | Potency [5] | caspase-3 activation [6] 0.321% | outcome [7] | outcome [8] | outcome [9] | outcome [10]

CCCCCCCN
inactive: Potency [1] | Potency [2] | Potency [3] | Potency [4] | Potency [5] | caspase-3 activation [6] -1.01% | outcome [7] | outcome [8] | outcome [9] | outcome [10]

c1ccc2c(c1)Oc1ccccc1S2
inactive: Potency [1] | Potency [2] | Potency [3] | Potency [4] | Potency [5] | caspase-3 activation [6] -0.252% | outcome [7] | outcome [8] | outcome [9] | outcome [10]

Cc1ccccc1C=O
inactive: Potency [1] | Potency [2] | Potency [3] | Potency [4] | Potency [5] | caspase-3 activation [6] 0.742% | outcome [7] | outcome [8] | outcome [9] | outcome [10]

CNC(=O)N(c1ccccc1)c1ccccc1
inactive: Potency [1] | Potency [2] | Potency [3] | Potency [4] | Potency [5] | caspase-3 activation [6] 1.82% | outcome [7] | outcome [8] | outcome [9] | outcome [10]

CC(=O)OC(C)=O
inactive: Potency [1] | Potency [2] | Potency [3] | Potency [4] | Potency [5] | caspase-3 activation [6] -0.999% | outcome [7] | outcome [8] | outcome [9] | outcome [10]

CC(C)N=C=NC(C)C
inactive: Potency [1] | Potency [2] | Potency [3] | Potency [4] | Potency [5] | caspase-3 activation [6] 2.33% | outcome [7] | outcome [8] | outcome [9] | outcome [10]

CCC(C)(C)OC
inactive: Potency [1] | Potency [2] | Potency [3] | Potency [4] | Potency [5] | caspase-3 activation [6] 1.32% | outcome [7] | outcome [8] | outcome [9] | outcome [10]

Cc1ccc(C)o1
inactive: Potency [1] | Potency [2] | Potency [3] | Potency [4] | Potency [5] | caspase-3 activation [6] 1.7% | outcome [7] | outcome [8] | outcome [9] | outcome [10]

Cc1cc(C)c(N)cc1C
inactive: Potency [1] | Potency [2] | Potency [3] | Potency [4] | Potency [5] | caspase-3 activation [6] -1.78% | outcome [7] | outcome [8] | outcome [9] | outcome [10]

CNc1ccccc1
inactive: Potency [1] | Potency [2] | Potency [3] | Potency [4] | Potency [5] | caspase-3 activation [6] 1.08% | outcome [7] | outcome [8] | outcome [9] | outcome [10]

OC(CCl)CCl
inactive: Potency [1] | Potency [2] | Potency [3] | Potency [4] | Potency [5] | caspase-3 activation [6] 0.028% | outcome [7] | outcome [8] | outcome [9] | outcome [10]

CC(O)CC(C)O (stereo not given)
inactive: Potency [1] | Potency [2] | Potency [3] | Potency [4] | Potency [5] | caspase-3 activation [6] 0.345% | outcome [7] | outcome [8] | outcome [9] | outcome [10]

CC(C)=C1CCC(C)CC1=O (stereo not given)
inactive: Potency [1] | Potency [2] | Potency [3] | Potency [4] | Potency [5] | caspase-3 activation [6] -1.31% | outcome [7] | outcome [8] | outcome [9] | outcome [10]

O=C(O)c1cccc(Cl)c1Cl
inactive: Potency [1] | Potency [2] | Potency [3] | Potency [4] | Potency [5] | caspase-3 activation [6] 0.107% | outcome [7] | outcome [8] | outcome [9] | outcome [10]

CC(=O)c1ccccn1
inactive: Potency [1] | Potency [2] | Potency [3] | Potency [4] | Potency [5] | caspase-3 activation [6] 12.2% | outcome [7] | outcome [8] | outcome [9] | outcome [10]

CC(C)CCOC(=O)/C=C/c1ccccc1
inactive: Potency [1] | Potency [2] | Potency [3] | Potency [4] | Potency [5] | caspase-3 activation [6] 0.824% | outcome [7] | outcome [8] | outcome [9] | outcome [10]

Oc1c(Cl)ccc(Cl)c1Cl
inactive: Potency [1] | Potency [2] | Potency [3] | Potency [4] | Potency [5] | caspase-3 activation [6] 0.893% | outcome [7] | outcome [8] | outcome [9] | outcome [10]

CCOC(=O)OCC
inactive: Potency [1] | Potency [2] | Potency [3] | Potency [4] | Potency [5] | caspase-3 activation [6] 0.854% | outcome [7] | outcome [8] | outcome [9] | outcome [10]

CC(C)C(C)C
inactive: Potency [1] | Potency [2] | Potency [3] | Potency [4] | Potency [5] | caspase-3 activation [6] -0.000823% | outcome [7] | outcome [8] | outcome [9] | outcome [10]

Cc1cccc(C)c1O
inactive: Potency [1] | Potency [2] | Potency [3] | Potency [4] | Potency [5] | caspase-3 activation [6] -0.87% | outcome [7] | outcome [8] | outcome [9] | outcome [10]

C=C(C)OC(C)=O
inactive: Potency [1] | Potency [2] | Potency [3] | Potency [4] | Potency [5] | caspase-3 activation [6] -0.77% | outcome [7] | outcome [8] | outcome [9] | outcome [10]
